The nature of test [1]: yeast TOR pathway RPL19A-GFP modulators, primary screen, cell-based, S. cerevisiae, multiplex flow cytometry (AID 1862; in the data active = percent of DMSO control GFP below about 86%;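 also: lower values mimic rapamycin by blocking the RPL19A rise seen in DMSO cells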). Conditions: S. cerevisiae RPL19A-GFP strain, flow cytometry fluorescence, 3 h; at 10 µM; stronger effect = lower value.
Test [2] can be described thus: modulators of MEP2-GFP levels in yeast, primary screen, S. cerevisiae, multiplex flow cytometry (AID 1867;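 active = GFP response, as percent of the DMSO control, above the screen-wide mean plus 3 SD, about 139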;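 also: median GFP channel fluorescence of barcode-gated MEP2-GFP cells measured by flow cytometry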). Conditions: S. cerevisiae MEP2-GFP strain, 3 h, at 10 µM, stronger effect = higher value, 100% means same as DMSO wells.
Test [3] is described as follows: modulators of CIT2-GFP expression in yeast, primary screen, S. cerevisiae, GFP fusion, multiplex flow cytometry (AID 1870;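 active = percent response above a set limit, the screen-wide mean plus 3 SD, cut at about 130% in these data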;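 also: barcoded CIT2-GFP strain pooled with four other GFP strains with rapamycin as positive control; median GFP fluorescence per well over plate mean of DMSO wells so 100% = DMSO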). Conditions: 3 h, at 10 µM, stronger effect = higher value.
Test [4] in a line: modulators of LAP4-GFP expression in yeast, primary screen, S. cerevisiae, multiplex flow cytometry (AID 1873;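 active = GFP signal, as percent of the solvent control, above the screen mean plus 3 SD, about 149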). Conditions: 3 h, at 10 µM, stronger effect = higher value.
The nature of test [5]: modulators of AGP1-GFP expression in yeast TOR pathway, primary screen, cell-based, multiplex flow cytometry, S. cerevisiae (AID 1887;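 active = GFP signal above the screen-wide mean plus 3 SD, that is over about 124.5% of the solvent control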;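 also: AGP1-GFP fusion strain of S. cerevisiae within a five-strain barcoded multiplex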). Conditions: 3 h, at 10 µM, stronger effect = higher value.
The nature of test [6]: inhibitors of CD8+ T cell-vesicle binding, pilot screen, LFA-1/ICAM-1 modulator project, MLPCN validation set, flow cytometry (AID 2523;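 active = response below a set limit, under 55% cells CD8-positive and vesicle-bound, and CD8 cells' 90th-percentile brightness under 279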;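 as to vesicle binding response: mean PE anti-B7-1 fluorescence of CD8+ cells relative to row control; 100% = QL9-loaded vesicles with DMSO vehicle in the same plate row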). The settings on record: 2C mouse CD8+ T cells, at 7 µM, stronger effect = lower value; double positive events: measured here: CD8+/vesicle+ event percentage.
Test [7] addresses Integrin beta-1 (Homo sapiens) + Integrin alpha-4 (Homo sapiens) (UniProt P13612+P05556). Description: inhibition of HUTS-21 binding to VLA-4, pilot screen, VLA-4 allosteric modulator project, U937 cells, HUTS-21 mAb, flow cytometry, validation set (AID 2674;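 active = inhibition above 50%, about 3 SD of the validation set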;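 also: antibody binding induced by the VLA-4 ligand LDV present at three times its Kd; 0% = LDV ligand with antibody and no compound and 100% = antibody without LDV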). Conditions: HUTS-21 LIBS mAb binding, at 6.7 µM, stronger effect = higher value, binding induced by LDV ligand.
Test [8] in a line: superoxide lowering in aged yeast cells, pilot screen, validation compound set (AID 2706;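 active = superoxide response below 65% of plate, a cut near 3 SD across the whole screen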;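 also: yeast exposed to compound for one week at 30 degrees C before staining; 100% = mean of all compound wells on the same plate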). Conditions: S. cerevisiae aging, superoxide DHE fluorescence; at 10 µM; stronger effect = lower value.
Test [9] deals with Beta-adrenergic receptor kinase 1 (Homo sapiens) (UniProt P25098). Description: GRK2 binders displacing RNA aptamer, biochemical, validation, human GRK2, bead flow cytometry (AID 488806;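 active = aptamer binding inhibition above 30%, about 3 SD of noise from non-fluorescent compounds; inactive = inhibition at or below 30%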). Conditions: bead-bound GRK2, FAM-aptamer displacement, at 10 µM, stronger effect = higher value.
Test [10] addresses Beta-2 adrenergic receptor (Homo sapiens) (UniProt P07550). Description: beta2AR agonists driving receptor internalization, pilot screen, cell-based, FAP fluorogen, flow cytometry, validation set (AID 504459;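 active = percent response above 42, roughly 3 SD of non-fluorescent test compounds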;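 also: agonist-driven loss of surface beta2AR via internalization measured by FAP dye flow cytometry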). The settings on record: Am2.2-beta2AR cells, FAP surface receptor flow cytometry; at 10 µM; stronger effect = higher value.
Test [11] concerns the target AP-2 complex subunit beta (Homo sapiens) (UniProt P63010). Kind of test: inhibitors of arrestin peptide binding to AP2, pilot screen, biochemical, validation set, GST-AP2 beads, flow cytometry (AID 504541;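 active = inhibition above 54%, about 3 SD of non-fluorescent compounds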;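 also: AP2 carries R879A mutation and is captured from E. coli lysate; bead-bound FITC arrestin peptide fluorescence measuring arrestin peptide binding to AP2; 0% = DMSO wells and 100% = excess unlabeled arrestin peptide control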). The settings on record: FITC arrestin peptide, at 10 µM, stronger effect = higher value, AP2 beta2 appendage fragment, R879A mutant.
Test [12] is described as follows: yeast V-ATPase proton transport modulators, S. cerevisiae, pHLuorin, HTS validation (AID 504600; in the data active = response above about 15%;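 also: plate controls were DMSO for no effect and reference compound for full effect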). Conditions: S. cerevisiae pHLuorin cytosolic pH, at 10 µM, stronger effect = higher value.
The subject of test [13] is anti-desmoglein-3 scFv antibody binding to human DSG3. Description: inhibitors of anti-DSG3 scFv binding to DSG3, pilot screen, biochemical, validation compound set, bead-based, flow cytometry (AID 588368;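 active = binding below the plate cutoff, the plate median minus 3 SD, with a reading above zero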;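 also: signal is the median channel fluorescence of bead-bound GFP antibody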). The settings on record: Protein G beads, DSG3-Fc, scFv-GFP binding, at 10 µM, stronger effect = lower value.
Test [14] is described as follows: inhibitors of fungal efflux pumps CDR1, CDR2, MDR1, pilot screen, validation compound set, multiplex, phenotypic (AID 588506;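 active = efflux inhibition above 0.42, the validation set average plus 4 SD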;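 also: Nile Red retained in cells so higher fluorescence means more efflux inhibition; 0 = negative control wells and 1 = enniatin B 25 µM full block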). The settings on record: S. cerevisiae pump-expressing triplex, Nile Red efflux flow cytometry; at 10 µM; stronger effect = higher value; the pumps come from Candida albicans.
Test [15] has as its target ATP-binding cassette sub-family B member 6 (Homo sapiens) (UniProt Q9NP58). Kind of test: ABCB6 transporter inhibitors, pilot screen, K562-ABCB6 cells, flow cytometry, validation set (AID 588550).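 Also: 0% = DMSO wells and 100% = benzethonium chloride 70 µM positive control.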 The settings on record: K562-ABCB6 porphyrin accumulation, 1 h, at 10 µM, stronger effect = higher value.
A short description of test [16]: promoters of myeloid differentiation in arrested cells, primary screen, cell-based, GFP/MAC1 double positive, flow cytometry, validation set (AID 588685;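 active = differentiation response of at least 50%, scaled between solvent and reference control, from cells with both markers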;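 also: compound exposure lasts four days before antibody staining and flow analysis; 0% = DMSO wells and 100% = 5 µM fulvestrant positive control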). Conditions: ER-HoxA9 marrow cells, stronger effect = higher value, normalized: vehicle 0, fulvestrant 100.

Several values for one entry are separate records, joined by “and”; a condition that tells them apart may be missing. Identical values can stand only once. Records with an inconclusive call do not appear. Activity calls are given as the source filed them.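 The calls were made as follows, unless noted: active = inhibition above the screen-wide mean plus 3 SD, about 51%; inactive = the rest.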

Chain of ATP-binding cassette sub-family B member 6 (Homo sapiens) (Q9NP58 whole entry, looked up): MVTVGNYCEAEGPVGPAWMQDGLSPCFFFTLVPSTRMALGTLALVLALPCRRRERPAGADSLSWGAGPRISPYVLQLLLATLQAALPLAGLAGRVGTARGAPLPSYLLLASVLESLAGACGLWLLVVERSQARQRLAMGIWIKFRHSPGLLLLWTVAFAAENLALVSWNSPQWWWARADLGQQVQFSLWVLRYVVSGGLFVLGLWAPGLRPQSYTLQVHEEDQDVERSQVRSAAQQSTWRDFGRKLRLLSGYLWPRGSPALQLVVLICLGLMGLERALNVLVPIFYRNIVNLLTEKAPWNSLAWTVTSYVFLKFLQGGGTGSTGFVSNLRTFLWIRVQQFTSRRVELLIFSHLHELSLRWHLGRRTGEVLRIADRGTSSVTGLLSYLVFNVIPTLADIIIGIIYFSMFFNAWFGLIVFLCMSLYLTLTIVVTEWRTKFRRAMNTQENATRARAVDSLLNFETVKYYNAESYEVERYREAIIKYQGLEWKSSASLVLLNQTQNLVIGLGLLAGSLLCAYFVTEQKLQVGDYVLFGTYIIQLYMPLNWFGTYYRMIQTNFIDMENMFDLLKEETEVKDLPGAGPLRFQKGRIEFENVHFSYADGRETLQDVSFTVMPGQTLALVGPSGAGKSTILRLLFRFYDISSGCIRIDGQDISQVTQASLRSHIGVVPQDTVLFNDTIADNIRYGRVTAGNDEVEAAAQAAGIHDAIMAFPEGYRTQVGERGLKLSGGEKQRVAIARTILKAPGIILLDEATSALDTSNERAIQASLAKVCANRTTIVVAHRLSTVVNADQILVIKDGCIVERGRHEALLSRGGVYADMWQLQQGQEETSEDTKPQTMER
Chain of Beta-2 adrenergic receptor (Homo sapiens) (P07550 whole entry, looked up): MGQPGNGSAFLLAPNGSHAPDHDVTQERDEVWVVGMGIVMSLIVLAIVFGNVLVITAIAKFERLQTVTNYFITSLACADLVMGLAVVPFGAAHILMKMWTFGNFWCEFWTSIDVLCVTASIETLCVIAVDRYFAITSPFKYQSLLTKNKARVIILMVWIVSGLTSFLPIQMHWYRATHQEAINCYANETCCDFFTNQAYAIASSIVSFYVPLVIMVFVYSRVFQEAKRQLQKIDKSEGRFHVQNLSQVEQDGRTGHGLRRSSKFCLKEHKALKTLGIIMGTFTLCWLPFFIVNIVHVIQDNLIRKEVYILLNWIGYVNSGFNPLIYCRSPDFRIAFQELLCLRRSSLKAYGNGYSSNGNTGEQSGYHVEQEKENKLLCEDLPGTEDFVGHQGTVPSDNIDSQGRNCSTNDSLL
Chain of Beta-adrenergic receptor kinase 1 (Homo sapiens) (P25098 whole entry, looked up): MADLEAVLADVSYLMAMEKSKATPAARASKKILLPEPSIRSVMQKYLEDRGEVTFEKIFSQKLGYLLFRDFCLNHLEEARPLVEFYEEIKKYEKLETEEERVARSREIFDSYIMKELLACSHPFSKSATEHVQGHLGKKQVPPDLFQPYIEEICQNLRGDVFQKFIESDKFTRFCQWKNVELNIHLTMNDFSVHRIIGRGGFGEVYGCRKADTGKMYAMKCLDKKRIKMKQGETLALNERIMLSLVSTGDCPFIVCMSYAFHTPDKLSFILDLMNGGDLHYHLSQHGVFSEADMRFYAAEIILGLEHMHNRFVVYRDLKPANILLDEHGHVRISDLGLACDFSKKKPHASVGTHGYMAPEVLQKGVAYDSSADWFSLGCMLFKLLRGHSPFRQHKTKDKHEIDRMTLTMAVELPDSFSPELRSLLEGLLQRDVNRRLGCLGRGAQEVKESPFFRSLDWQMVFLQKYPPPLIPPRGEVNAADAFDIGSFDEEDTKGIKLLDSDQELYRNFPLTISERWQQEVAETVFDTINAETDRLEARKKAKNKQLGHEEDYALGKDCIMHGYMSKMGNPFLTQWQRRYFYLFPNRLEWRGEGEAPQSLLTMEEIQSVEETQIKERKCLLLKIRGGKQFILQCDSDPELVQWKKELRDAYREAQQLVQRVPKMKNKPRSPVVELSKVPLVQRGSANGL
Chain of AP-2 complex subunit beta (Homo sapiens) (P63010 whole entry, looked up, the tested form may be a part, one chain of several): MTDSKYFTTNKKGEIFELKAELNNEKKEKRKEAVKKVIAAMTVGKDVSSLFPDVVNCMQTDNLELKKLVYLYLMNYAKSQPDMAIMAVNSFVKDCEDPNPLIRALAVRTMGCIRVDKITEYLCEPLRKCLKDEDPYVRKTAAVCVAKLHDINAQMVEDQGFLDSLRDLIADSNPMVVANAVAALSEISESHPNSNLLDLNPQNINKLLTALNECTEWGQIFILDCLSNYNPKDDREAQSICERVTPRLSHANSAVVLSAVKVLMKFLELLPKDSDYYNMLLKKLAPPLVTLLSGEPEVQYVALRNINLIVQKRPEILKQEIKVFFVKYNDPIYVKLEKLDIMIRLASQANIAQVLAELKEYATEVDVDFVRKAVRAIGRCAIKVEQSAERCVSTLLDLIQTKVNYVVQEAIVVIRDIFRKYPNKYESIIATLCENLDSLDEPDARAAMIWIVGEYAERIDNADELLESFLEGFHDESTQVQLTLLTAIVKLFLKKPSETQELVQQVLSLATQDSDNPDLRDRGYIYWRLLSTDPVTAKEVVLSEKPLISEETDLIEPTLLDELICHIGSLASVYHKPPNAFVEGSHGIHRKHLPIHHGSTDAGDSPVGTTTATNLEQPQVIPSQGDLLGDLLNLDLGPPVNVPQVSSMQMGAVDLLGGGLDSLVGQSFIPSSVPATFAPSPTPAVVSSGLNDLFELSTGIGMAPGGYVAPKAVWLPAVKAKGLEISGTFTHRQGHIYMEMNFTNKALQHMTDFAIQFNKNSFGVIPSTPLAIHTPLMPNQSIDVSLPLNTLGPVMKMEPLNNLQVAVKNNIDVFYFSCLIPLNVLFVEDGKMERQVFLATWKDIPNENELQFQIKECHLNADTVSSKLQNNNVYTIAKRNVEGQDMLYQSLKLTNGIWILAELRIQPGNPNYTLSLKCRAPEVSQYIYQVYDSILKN
Chain of Integrin beta-1 (Homo sapiens) + Integrin alpha-4 (Homo sapiens) (P05556 whole entry, looked up): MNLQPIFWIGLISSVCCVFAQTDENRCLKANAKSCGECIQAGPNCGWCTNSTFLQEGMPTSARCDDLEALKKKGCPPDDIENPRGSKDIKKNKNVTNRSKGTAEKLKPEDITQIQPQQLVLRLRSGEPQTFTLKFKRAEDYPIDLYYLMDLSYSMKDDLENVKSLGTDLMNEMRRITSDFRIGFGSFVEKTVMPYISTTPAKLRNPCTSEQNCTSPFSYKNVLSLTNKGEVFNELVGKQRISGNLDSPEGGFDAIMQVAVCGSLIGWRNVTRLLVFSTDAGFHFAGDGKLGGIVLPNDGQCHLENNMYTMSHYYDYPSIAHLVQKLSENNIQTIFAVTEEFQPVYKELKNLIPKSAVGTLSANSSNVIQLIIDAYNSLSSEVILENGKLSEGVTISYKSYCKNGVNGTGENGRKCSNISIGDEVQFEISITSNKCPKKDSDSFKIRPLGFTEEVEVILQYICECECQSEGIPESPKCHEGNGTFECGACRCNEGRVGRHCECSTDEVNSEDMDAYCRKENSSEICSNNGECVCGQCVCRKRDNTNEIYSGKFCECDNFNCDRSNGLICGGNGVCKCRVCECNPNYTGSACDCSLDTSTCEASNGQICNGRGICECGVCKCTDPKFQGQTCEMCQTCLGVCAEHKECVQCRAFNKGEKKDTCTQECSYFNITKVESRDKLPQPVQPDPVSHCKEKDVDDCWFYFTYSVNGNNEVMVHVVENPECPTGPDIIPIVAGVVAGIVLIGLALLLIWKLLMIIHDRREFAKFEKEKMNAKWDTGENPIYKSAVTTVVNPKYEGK
Chain of Integrin beta-1 (Homo sapiens) + Integrin alpha-4 (Homo sapiens) (P13612 whole entry, looked up): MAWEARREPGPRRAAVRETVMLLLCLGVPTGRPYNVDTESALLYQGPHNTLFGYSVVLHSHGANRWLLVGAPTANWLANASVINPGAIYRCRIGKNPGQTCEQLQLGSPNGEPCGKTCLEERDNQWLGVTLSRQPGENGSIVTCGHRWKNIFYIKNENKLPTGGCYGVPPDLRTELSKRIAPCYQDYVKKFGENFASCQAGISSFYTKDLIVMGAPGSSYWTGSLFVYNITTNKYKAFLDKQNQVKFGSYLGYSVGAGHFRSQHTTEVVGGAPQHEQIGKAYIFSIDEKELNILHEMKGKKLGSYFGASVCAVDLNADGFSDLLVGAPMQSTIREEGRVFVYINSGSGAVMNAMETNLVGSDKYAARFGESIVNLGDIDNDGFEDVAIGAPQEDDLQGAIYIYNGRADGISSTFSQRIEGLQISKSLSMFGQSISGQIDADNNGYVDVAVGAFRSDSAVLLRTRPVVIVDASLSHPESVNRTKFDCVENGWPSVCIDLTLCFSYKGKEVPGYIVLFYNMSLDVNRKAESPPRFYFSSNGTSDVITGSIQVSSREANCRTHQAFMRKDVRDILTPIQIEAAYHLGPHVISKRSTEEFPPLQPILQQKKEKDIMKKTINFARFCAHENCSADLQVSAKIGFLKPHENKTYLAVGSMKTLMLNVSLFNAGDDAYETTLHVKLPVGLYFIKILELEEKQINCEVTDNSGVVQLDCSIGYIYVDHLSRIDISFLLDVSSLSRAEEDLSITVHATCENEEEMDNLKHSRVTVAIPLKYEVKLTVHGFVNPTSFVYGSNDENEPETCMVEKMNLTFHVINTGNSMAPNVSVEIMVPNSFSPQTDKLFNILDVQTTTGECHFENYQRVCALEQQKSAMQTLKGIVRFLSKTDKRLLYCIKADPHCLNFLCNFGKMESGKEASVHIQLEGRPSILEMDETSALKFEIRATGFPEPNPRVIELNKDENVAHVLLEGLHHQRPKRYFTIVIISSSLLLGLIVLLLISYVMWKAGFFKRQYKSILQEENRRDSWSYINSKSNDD

`O=C(N/C(=C/C=C\c1ccccc1)C(=O)N1CCOCC1)c1ccc(Br)cc1`: the percent of DMSO control GFP in test [1] was 98.4% (inactive). In addition, the GFP response vs DMSO was 107% (inactive) in [2] and 123% (inactive) in test [4]. For the same compound, the percent response of DMSO control in test [3] is 100% (inactive). Moreover, the GFP response, % of DMSO in test [5] is 115% (inactive). In [6], this compound had a double positive events of 65.2%. In addition, in [6], the vesicle binding response was 185% (inactive). The inhibition in [7] is 2.29% (inactive); in test [11] it was 6.94% (inactive); in test [15], 2% (inactive). Besides, the superoxide response (% of plate) in test [8] is 84.9% (inactive). In addition, the aptamer binding inhibition in test [9] was 1% (inactive). Besides, the response in test [10] is -28% (inactive); in [12] it was 2.4% (inactive). Besides, the binding (% of control) in [13] is 103% (inactive). In addition, the efflux inhibition (fraction of control) in test [14] was 0.42 (inactive). Besides, the differentiation response in [16] is -6.96% (inactive).
With `Cc1ccc(/C(=C\CN2CCCC2)c2ccccn2)cc1`, the percent of DMSO control GFP in test [1] was 107% (inactive). Besides, the figures for the GFP response vs DMSO in [2] and in test [4] were 104% (inactive) and 88.2% (inactive), respectively. In addition, the percent response of DMSO control in test [3] is 108% (inactive). Besides, the GFP response, % of DMSO in test [5] was 100% (inactive). In test [6], this compound came in with a double positive events of 57.7%. Moreover, the vesicle binding response in [6] was 146% (inactive). Also, the inhibition in test [7] is 12.3% (inactive); in test [11], -9.23% (inactive); in test [15] it was -16% (inactive). Besides, the superoxide response (% of plate) in test [8] was 106% (inactive). The aptamer binding inhibition in [9] was 1% (inactive). The response was 7.2% (inactive) in [10] and 0.97% (inactive) in test [12]. In addition, the binding (% of control) in test [13] is 108% (inactive). Besides, the efflux inhibition (fraction of control) in test [14] is 0.01 (inactive). Moreover, the differentiation response in test [16] is -19.2% (inactive).
On to `O=C1C(=O)N2C(=C1C(=O)N1CCCCCC1)c1ccccc1CC21CCCC1`, for which the percent of DMSO control GFP in test [1] was 92.2% (inactive). For the same compound, the results for the GFP response vs DMSO in [2] and in [4] were 109% (inactive) and 120% (inactive), respectively. The percent response of DMSO control in test [3] is 86.3% (inactive). Besides, the GFP response, % of DMSO in [5] is 99.8% (inactive). In [6], this compound showed a double positive events of 59.4%. Moreover, the vesicle binding response in test [6] was 201% (inactive). The inhibition in test [7] is 9.13% (inactive); in test [11], 31.8% (inactive); in test [15], 3% (inactive). In addition, the superoxide response (% of plate) in test [8] was 115% (inactive). The aptamer binding inhibition in test [9] was 3% (inactive). The response was -8.46% (inactive) in [10] and -1.64% (inactive) in test [12]. Also, the binding (% of control) in test [13] is 105% (inactive). For the same compound, in [14], the efflux inhibition (fraction of control) is -0.13 (inactive). Also, the differentiation response in test [16] is 5.6% (inactive).
Take `COc1ccc(C(=O)COc2ccc(F)cc2)c(O)c1`: in test [1], the percent of DMSO control GFP is 106% (inactive). Besides, the GFP response vs DMSO was 98.3% (inactive) in test [2] and 96% (inactive) in test [4]. Besides, in [3], the percent response of DMSO control is 106% (inactive). The GFP response, % of DMSO in [5] was 97.6% (inactive). The double positive events in test [6] came out at 60.6%. The vesicle binding response in test [6] is 253% (inactive). In addition, the inhibition in test [7] is -7.72% (inactive); in test [11], 1.75% (inactive); in [15], 1% (inactive). The superoxide response (% of plate) in test [8] is 86.7% (inactive). Besides, in test [9], the aptamer binding inhibition was 1% (inactive). In addition, the response in test [10] was -9.67% (inactive); in [12], 2.77% (inactive). Besides, the binding (% of control) in [13] is 94.5% (inactive). The efflux inhibition (fraction of control) in [14] is -0.04 (inactive). The differentiation response in test [16] was 1.22% (inactive).
For the compound `CC(/C=C1\SC(=O)N(CCCC(=O)O)C1=O)=C\c1ccccc1`, the percent of DMSO control GFP in test [1] is 105% (inactive). The GFP response vs DMSO in [2] is 103% (inactive); in [4], 124% (inactive). Also, in test [3], the percent response of DMSO control is 99% (inactive). The GFP response, % of DMSO in test [5] was 99.3% (inactive). Further, in test [6], the double positive events was 59.5%. The vesicle binding response in [6] is 161% (inactive). In addition, the figures for the inhibition in [7], in test [11] and in [15] were 12.5% (inactive), 37.2% (inactive) and 0% (inactive), respectively. The superoxide response (% of plate) in [8] is 112% (inactive). The aptamer binding inhibition in [9] was 2% (inactive). The response in test [10] was -6.06% (inactive); in test [12] it was -1.36% (inactive). Moreover, the binding (% of control) in test [13] was 101% (inactive). The efflux inhibition (fraction of control) in test [14] was 0 (inactive). Besides, the differentiation response in [16] is 12.8% (inactive).
For the compound `c1ccc(CN(CC2=NCCN2)c2ccccc2)cc1`, in test [1], the percent of DMSO control GFP was 87.8% (inactive). Further, the GFP response vs DMSO in test [2] is 138% (inactive); in test [4], 78.7% (inactive). For the same compound, in test [3], the percent response of DMSO control was 101% (inactive). For the same compound, the GFP response, % of DMSO in test [5] was 84.3% (inactive). Besides, the double positive events in test [6] is 64.5% and 68.1%. Besides, the vesicle binding response in [6] was 273% (inactive) and 176% (inactive). The inhibition in [7] was -56.6% (inactive) and -2.27% (inactive); in [11], 0.2% (inactive) and -12.4% (inactive); in test [15], -5% (inactive) and 12% (inactive). Also, the superoxide response (% of plate) in test [8] was 93.5% (inactive) and 98.7% (inactive). The aptamer binding inhibition in test [9] is 1% (inactive) and 2% (inactive). Besides, the response was 7.43% (inactive) and -2.34% (inactive) in test [10]; -4.75% (inactive) and 1.48% (inactive) in test [12]. In [13], the binding (% of control) is 111% (inactive) and 102% (inactive). In addition, the efflux inhibition (fraction of control) in test [14] is -0.35 (inactive) and -0.31 (inactive). Also, the differentiation response in test [16] was 15.6% (inactive) and -8.19% (inactive).
In the case of `O=C(Cc1ccccc1)NCC(=O)OCC(=O)c1ccccc1Cl`, in test [1], the percent of DMSO control GFP is 98.3% (inactive). Further, the results for the GFP response vs DMSO in test [2] and in [4] were 112% (inactive) and 74.3% (inactive), respectively. For the same compound, the percent response of DMSO control in [3] was 107% (inactive). In addition, the GFP response, % of DMSO in [5] was 93.3% (inactive). The double positive events in test [6] turned out to be 76.4%. Moreover, the vesicle binding response in test [6] is 296% (inactive). Moreover, the inhibition in test [7] was -2.27% (inactive); in test [11], -4.1% (inactive); in test [15] it was 17% (inactive). The superoxide response (% of plate) in test [8] was 92.9% (inactive). Also, the aptamer binding inhibition in test [9] was 4% (inactive). For the same compound, the figures for the response in [10] and in test [12] were -1.13% (inactive) and 3.49% (inactive), respectively. Also, the binding (% of control) in test [13] was 106% (inactive). In addition, in test [14], the efflux inhibition (fraction of control) is -0.42 (inactive). For the same compound, in test [16], the differentiation response was -0.82% (inactive).
As for `Cc1ccc(C(=O)O)cc1NC(=O)c1cccs1`, the percent of DMSO control GFP in test [1] is 100% (inactive). The GFP response vs DMSO in test [2] was 107% (inactive); in test [4] it was 99.4% (inactive). In addition, in test [3], the percent response of DMSO control is 99.3% (inactive). Besides, the GFP response, % of DMSO in test [5] was 98.6% (inactive). In test [6], this compound returned a double positive events of 64.1%. In addition, in [6], the vesicle binding response was 206% (inactive). Further, the values for the inhibition in [7], in test [11] and in test [15] were -17.5% (inactive), -1.98% (inactive) and 10% (inactive), respectively. Also, the superoxide response (% of plate) in [8] is 109% (inactive). The aptamer binding inhibition in test [9] is 8% (inactive). Also, the response is 4.14% (inactive) in [10] and -0.65% (inactive) in test [12]. For the same compound, the binding (% of control) in test [13] was 100% (inactive). Further, in [14], the efflux inhibition (fraction of control) was 0.04 (inactive). The differentiation response in test [16] was 0.41% (inactive).

Values taken from PubChem BioAssay.
